Source: PubChem BioAssay
D2 ag-1 – D2 dopamine receptor (human) agonism; P14416; HEK293 T-REx D2 cells, calcium flux agonist mode; activation, % at 2 µM; actives 0.53% (n = 340,000); AID 485358;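 active = activation over 3 SD above normal in the single-dose calcium agonist read, cut at about 30% in these data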
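Agonism scored from kinetic calcium signal (1 read/sec, 180 s) following compound pin transfer, after a 10 s baseline. Cells: HEK293 Trex line expressing inducible D2 receptor coupled to calcium, dye-loaded after overnight culture at 30 C.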
D2 PAM-1 – D2 dopamine receptor (human) potentiation; HEK293 T-REx D2, calcium flux, EC20 dopamine potentiation; potentiation, % at 10 µM; actives 0.34% (n = 340,000); AID 485347;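 active = potentiation over 3 SD above the plate norm, cut at about 30% in these data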
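Primary screen. Calcium kinetics in induced HEK293 T-REx D2 cells: compound pre-addition 180 s, EC20 dopamine, 180 s more.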
D2 ag-2 – activates the human D2 dopamine receptor; DiscoveRx PathHunter D2 beta-arrestin, luminescence, 90 min; 100% = 57 uM dopamine signal; actives 0.084% (n = 360,000); P14416; activation, % (concentration not given with the values); in the data active = activation above about 40%; inconclusive = between about 15% and that limit
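DiscoveRx PathHunter D2 beta-arrestin cells (2,100/well) attached overnight, then compound-stimulated 90 min at 37 C in HBSS/10 mM HEPES/0.1% Tween-20 buffer; beta-galactosidase complementation read by luminescence after 1 h at ambient temperature. Dopamine 57 uM final (EC100) as control.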
D2 antagonist – antagonizes the human D2 dopamine receptor; AID 485344; actives 2% (n = 340,000); HEK293 TREx D2 cells, calcium flux, dopamine EC80; inhibition, % at 10 µM; in the data active = inhibition above about 30%; inactive = below that, where a call was filed
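Tetracycline-induced HEK293 T-REx cells expressing D2 force-coupled to calcium signalling were dye-loaded, exposed to compound for 180 s, then challenged with an EC80 of dopamine; calcium flux was followed kinetically for a further 180 s.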
D2 PAM-2 – positive allosteric modulators of human D2 dopamine receptor; P14416; DiscoveRx D2 beta-arrestin cells, luminescence, 90 min; 100% = 57 uM dopamine signal; potentiation, % (test concentration not listed); actives 0.23% (n = 360,000); AID 624464; in the data active = potentiation above about 50%; inconclusive = mostly about 30% to 49%
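PathHunter D2 cells, attached overnight at 37 deg C, received compound in DMSO plus dopamine at EC20 (50 nM final) for 90 min at 37 deg C. Beta-arrestin recruitment was read as luminescence after 1 h with detection reagent at ambient temperature.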
D3 ag – confirmation of human D3 dopamine receptor agonists, beta-arrestin; shares compounds with D2 ag-1; DiscoveRx D3 beta-arrestin cells, luminescence, 90 min; Potency, µM (top dose mostly 76.9 µM), actives largely listed as activators; actives 4% (n = 2,300); note: nearly all actives have a fitted effect of over 70% in size
Target sequence (P35462 whole entry, looked up): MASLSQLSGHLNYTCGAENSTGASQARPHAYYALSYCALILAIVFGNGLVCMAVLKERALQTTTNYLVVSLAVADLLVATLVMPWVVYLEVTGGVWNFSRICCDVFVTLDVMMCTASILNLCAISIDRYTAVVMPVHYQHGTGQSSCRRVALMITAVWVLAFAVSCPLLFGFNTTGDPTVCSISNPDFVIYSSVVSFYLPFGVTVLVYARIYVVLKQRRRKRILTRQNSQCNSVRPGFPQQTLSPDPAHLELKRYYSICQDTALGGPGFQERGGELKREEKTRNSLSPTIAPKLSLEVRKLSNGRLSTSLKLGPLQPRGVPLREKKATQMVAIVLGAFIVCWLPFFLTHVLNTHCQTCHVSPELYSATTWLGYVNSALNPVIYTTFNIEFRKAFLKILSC
D2 ag-3 – activates human D2 dopamine receptor in D3 counterscreen. actives 5.9% (n = 2,300). DiscoveRx PathHunter D2 beta-arrestin, luminescence, 90 min; response scale: percent relative to full dopamine signal. shares compounds with D2 ag-1. Potency, µM (highest dose often 76.9 µM), actives largely listed as activators. AID 720507; note: nearly all actives have a fitted effect of over 70% in size
Large screens that a line does not name were inactive (follow-up assays come after a bar, where shown). Sampled rows, rich in hits. Any-hit rate of the full collection: about 2.4%. Unless noted, calls come from the whole dose curve; as a rule, active = well fitted activation curve with a large enough effect; inconclusive = small, poorly fitted or top-dose-only effect; inactive = flat fitted curve, though single readings scatter.

O=C(NCc1n[nH]c(=O)c2ccccc12)C1CC(=O)N(c2ccc(Cl)cc2)C1 (configuration not stated)	none | D3 ag inactive | D2 ag-3 inactive
Cc1ccc(C(=O)c2sc(Nc3ccccc3F)c(S(=O)(=O)c3ccccc3)c2N)c(C)c1	none (no result: D2 ag-2, D2 antagonist, D2 PAM-2)
O=C(O)CC1Sc2ccccc2NC1=O (configuration not stated)	D2 ag-1 51 | D3 ag inactive | D2 ag-3 inactive
CCN(CC)CCCNC(=O)CC1Sc2ccccc2NC1=O (configuration not stated)	none | D3 ag inactive | D2 ag-3 inactive
COc1ccc2oc(=O)c(C(=O)N3c4ccccc4CC3C)cc2c1 (configuration not stated)	none (no result: D2 ag-1, D2 PAM-1, D2 antagonist) | D3 ag inactive | D2 ag-3 inactive
COc1ccc(C(=O)Nc2ccc3c(c2)N(C2CCCC2)C(=O)c2ccccc2S3)cc1OC	none (no result: D2 ag-2, D2 antagonist, D2 PAM-2)
CN(CCNC(=O)C1CCN(S(=O)(=O)N2CCOCC2)CC1)CCc1ccccc1	D2 ag-1 55.1 | D3 ag inactive | D2 ag-3 inactive
Cc1ccc(C)c(Cn2c3ccccc3c3cnn(CC(=O)NC4CCC(C)CC4)c(=O)c32)c1 (configuration not stated)	none (no result: D2 ag-2, D2 antagonist, D2 PAM-2)
O=C(NCc1ccncc1)c1cccc(S(=O)(=O)Nc2ccc(F)cc2)c1	none | D3 ag inactive | D2 ag-3 inactive
COc1cc(C(CCN2CCN(c3ccccc3)CC2)c2c(OC)cc(OC)c3c(C)cc(=O)oc23)cc(OC)c1OC (configuration not stated)	none | D3 ag inactive | D2 ag-3 inactive
Cc1nc2ccccc2nc(=O)c1NNc1ccccc1	D2 ag-1 75.2 | D3 ag inactive | D2 ag-3 inactive
COC(=O)c1[nH]c2cc(C)ccc2c1NC(=O)CN1CCN(C(=O)c2ccco2)CC1	none (no result: D2 ag-1, D2 PAM-1, D2 antagonist) | D3 ag inactive | D2 ag-3 inactive
Cc1c(-c2csc(N)n2)cnn1C	D2 ag-2 inconclusive | D3 ag 11µM | D2 ag-3 inactive
CNc1nc(N)c([N+](=O)[O-])c(NCc2ccccc2)n1	D2 antagonist 44 | D3 ag inactive | D2 ag-3 inactive
CCCN(CCC)CCNC(=O)c1cc2c(-c3ccccc3F)nn(C)c2s1	D2 ag-1 43, D2 ag-2 67, D2 antagonist 42, D2 PAM-2 inconclusive | D3 ag inactive | D2 ag-3 inconclusive
Cc1cc(C)cc(NC(=O)C2CCCN(c3cnccn3)C2)c1 (configuration not stated)	none (no result: D2 ag-2, D2 antagonist, D2 PAM-2)
CCOC(=O)[C@@H]1[C@H]2COc3ccc(Br)cc3[C@@H]2N2C(=O)N(c3ccc(Br)cc3)C(=O)[C@]12C	D2 ag-1 32 | D3 ag inactive | D2 ag-3 inactive
COc1ccc(CC(=O)OC(C)C(=O)c2ccc(C)cc2)cc1 (configuration not stated)	none
O=C(CCC1N=C2c3ccccc3N=C(SCc3ccc(F)cc3)N2C1=O)NCCc1ccccc1 (configuration not stated)	none (no result: D2 ag-2, D2 antagonist, D2 PAM-2)
COc1cccc2sc(N3CCN(C(=O)c4ccc([N+](=O)[O-])o4)CC3)nc12	none
CCCCN(CC)CCCNC(=S)Nc1ccc2nc(N3CCN(CC)CC3)cc(C)c2c1	D2 ag-1 60.4, D2 antagonist 41.4 | D3 ag inconclusive | D2 ag-3 inactive
COc1ccccc1C1CCN(Cc2ccc(Cl)cc2Cl)CC1	none
O=C(Nc1cccc(S(=O)(=O)N2CCCCC2)c1)C1CCCN1S(=O)(=O)c1ccccc1F (configuration not stated)	none | D3 ag inactive | D2 ag-3 inactive
O=C(NCc1cccc(C(F)(F)F)c1)C1CCCN(c2ncccn2)C1 (configuration not stated)	D2 ag-1 67 | D3 ag inactive | D2 ag-3 inactive
CCN(C(=O)c1nn(-c2ccc(OC)c(Cl)c2)c(=O)c2c1c1ccccc1n2C)c1cc(OC)ccc1OC	none (no result: D2 ag-2, D2 antagonist, D2 PAM-2)
COc1ccc(C(=O)NCCCn2ccnc2)cc1	none
